Data published in PubChem BioAssay AID598 (SRMLSC, 2007).
The campaign covered roughly 85,000 compounds. About 5,100 (6%) were called active. The sample holds actives, similar compounds and a random draw of the others, so the mix is not that of the screen. Values without a mark were called inactive.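 The calls were made as follows: active = viability at or below 40%; inactive = viability above 40%.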

assay: proliferation blockers of H69AR lung cancer cells, primary screen, cell-based, human, 86K library (AID 598); details: H69AR lung tumor viability, ATP luminescence, 72 h; at 10 µM; active compounds read low;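 also: multidrug resistant small cell line overexpressing MRP-1 efflux transporter; 100% = mean luminescence of untreated control wells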

SMILES	viability
Cc1cc(Oc2ccccc2)nc(N2CCOCC2)n1	94.1%
Cc1cc2nc(SCCN3CCOCC3)[nH]c2cc1C	109%
c1ccc(-c2noc(-c3cccs3)n2)nc1	70.6%
COC(=O)c1ccccc1Oc1c(F)c(F)nc(N2CCOCC2)c1F	67.1%
C=CCO/N=C(\C)c1c(O)c(C)c(-c2ccccc2)n(-c2ccccc2)c1=O	96.7%
CCN1C(=O)C(CC(=O)Nc2cc(C)ccc2C)SC1=Nc1ccc(S(N)(=O)=O)cc1 (centres undefined)	97.3%
COCCNC(=O)C(c1ccc(C)o1)N(Cc1cccs1)C(=O)c1snc(C(N)=O)c1N (centres undefined)	91.2%
COc1ccc(N2CCN(C(=O)CCc3nc(-c4ccc(C)cc4)no3)CC2)cc1	98.4%
COc1cccc(NC(=O)CN2CCN(c3nc(-c4cccc(OC)c4)cs3)CC2)c1	93.2%
COc1ccc(C)cc1NC(=O)CCS(=O)(=O)c1cccc2nonc12	89%
CC1=C(C(=O)Nc2ccccc2)C(c2ccco2)C(C#N)=C(SCC(N)=O)N1 (centres undefined)	91%
Cc1nnc(C)n1/N=C/c1ccc(C(C)C)cc1	106%
CCOC(=O)c1cc2c(ccn2C)n1CC(=O)N1CCC(C)CC1	88.5%
Cc1ccc(OC(=O)c2cc3ccccc3o2)cc1	104%
CCOc1ncccc1C(=O)OCc1cn2cc(Cl)ccc2n1	35.2% (active)
CC1=CC(C)(C)NC(=S)N1c1ccccc1	98.5%
CCCCc1nnc(NC(=O)CSc2nc(C)cc(=O)[nH]2)s1	92.2%
CCN(CC)C(=O)CSc1ncnc2c1cnn2-c1ccccc1	86.5%
Cc1nc(NNC(=O)c2ccccc2)cc(-c2ccccc2)n1	91.7%
Cn1c(=O)n(C)c2cc(S(=O)(=O)N3CCCc4ccccc43)ccc21	21.1% (active)
CCN1C(=O)/C(=C2\SC(N3CCCCC3)=NC2=O)c2ccccc21	67.4%
Cc1nc2c(c(=O)n1Cc1ccco1)c1nc3ccccc3nc1n2Cc1ccccc1	11.2% (active)
Cc1cccc(N(C(=O)c2ccc(CN3CCOCC3)o2)C(C(=O)NC2CCCCC2)c2ccc(F)cc2)c1 (centres undefined)	103%
CCn1c(SCC(=O)NCC2CCCO2)nc2cc(S(=O)(=O)N3CCCCC3)ccc21 (centres undefined)	96.9%
O=C(COC(=O)c1ccc2c(c1)OCCO2)NCc1ccccc1	92.1%
c1ccc2c(-c3nn4nnnc4c4ccccc34)cccc2c1	64.8%

SMILES	viability
Cc1ccc(-c2noc(CC(c3ccccc3)c3ccccc3)n2)cc1	97.1%
CCN(CC)CC(=O)c1c[nH]c2ccc(OC)cc12	77.2%
CCc1ccc2c(c1)C1(NN=C(c3ccccc3)S1)C(=O)N2 (centres undefined)	15.2% (active)
COCCn1c(C)cc(C2=NNC(=Nc3ccc(F)cc3)SC2)c1C	88.2%
COc1cc(C2CC(=O)c3cnc(NC(C)=O)nc3C2)cc(OC)c1OC (centres undefined)	74%
OC(COc1cccc2ccccc12)CN1CCN(c2ccccn2)CC1 (centres undefined)	86.3%
COc1ccc(C2=CC(c3cccc(OC)c3)n3nnnc3N2)cc1 (centres undefined)	11.4% (active)
CC1(C)C2CCC13CS(=O)(=O)NC3C2 (centres undefined)	91.1%
Oc1c(C(c2ccccn2)N2CCOCC2)ccc2cccnc12 (centres undefined)	79.3%
COC(=O)C1=C(C(=O)OC)C2(OC1c1ccc(Br)cc1)C(=O)c1ccccc1C2=O (centres undefined)	106%
CC/S(CC1CC1(Cl)Cl)=N\S(=O)(=O)c1ccc(C)cc1 (centres undefined)	76.7%
CCOC(=O)/C(C#N)=C\c1c(C)cc(C)c(COC(C)=O)c1C	95.1%
Cc1nnc(SCC(=O)N2CCc3ccccc3C2)s1	85.3%
Cc1oc(-c2ccccc2Cl)[n+]([O-])c1C	85.9%
COc1ccc(CC(=O)Nc2ccc(-c3nnc(-c4ccc(C)cc4)o3)cc2)cc1	2.28% (active)
Cc1cccc(NC(=O)CN2C(=O)CNC2=O)c1	91.7%
COC(=O)Nc1ccc(S(=O)(=O)N2CCN(CCN3C(=O)C4C5C=CC(C5)C4C3=O)CC2)cc1 (centres undefined)	79.9%
CC(=O)c1ccc2c(c1)c1ccccc1n2CC(C)C	73.2%
CCNS(=O)(=O)c1ccc(NC(=O)Nc2cccc(C(F)(F)F)c2)cc1	9.94% (active)
COc1ccc(Br)cc1/C=N/n1c(C)nnc1C	28.1% (active)
Cc1cc(NC(=O)CCC(=O)N(CC(=O)NCC2CCCO2)c2ccccc2C)no1 (centres undefined)	100%
CCS(=O)(=O)c1ccc2oc(SCC(=O)N3c4ccccc4CC3C)nc2c1 (centres undefined)	63.3%
CCOc1cccc(NC(=O)Cn2nc(-c3ccc4c(c3)OCCO4)ccc2=O)c1	69.3%
CC(C)(C)c1ccc(C(=O)NCC(=O)OCN2C(=O)c3ccccc3C2=O)cc1	104%
O=C1NC(c2cc3c(cc2Cl)OCO3)Oc2ccccc21 (centres undefined)	32.9% (active)
CC(C)Cn1c(CN(Cc2ccccc2)Cc2ccccc2)nc2c1c(=O)n(C)c(=O)n2C	61.6%

SMILES	viability
Cc1cc(C)c2c(c1)cc(C)c1nnc(SCC(=O)Nc3cc(C)on3)n12	16.8% (active)
CC(C)=C1SC(N2CCN(c3cccc(C)c3)CC2)=NC1=O	96.9%
CCCCNC(=O)CSc1nnc(-c2ccco2)n1C	81.6%
CC1(C)NC(=O)N(CCCCSc2ccc(Cl)cc2)C1=O	79%
COc1ccc(-c2c3c(=O)n(C)c(=O)n(C)c3cn2-c2cccc(OC)c2)cc1	71.5%
CCC(c1nnnn1Cc1ccco1)N(Cc1cc2cc(OC)ccc2[nH]c1=O)C1CCCCC1 (centres undefined)	76.8%
CCCCNC(=O)C1(c2ccc(OC)cc2)CCOCC1	93.8%
CC(C)n1c(C(O)c2ccccc2)nc2ccccc21 (centres undefined)	104%
CCCCOc1ccc(N(CC(=O)NCC2CCCO2)C(=O)CCC(=O)Nc2cc(C)ccn2)cc1 (centres undefined)	102%
O=C(COc1ccc(Cl)cc1)NCCSc1ccccc1	95.3%
Cc1ccc(S(=O)(=O)N2CCC(C(=O)NCC3CCCO3)CC2)cc1 (centres undefined)	105%
O=C(NCc1cccnc1)c1cn(-c2ccccc2)nc1-c1cccs1	9.99% (active)
Cn1nc(-c2ccccc2)c(CSc2cccc(Cl)c2)c1Cl	22% (active)
O=S(=O)(c1ccc(Br)cc1)n1ccc2ccccc21	8.36% (active)
CNC(=O)c1nnc(Cc2ccc(Cl)cc2)o1	97.8%
CCOC(=O)N1CCN(C(=O)c2ccc(CN(c3ccc(C)c(C)c3)S(C)(=O)=O)cc2)CC1	70.5%
Cc1cc(NC(=O)CSc2nc(C(C)C)nc3sc4c(c23)CCC(C)C4)no1 (centres undefined)	6.01% (active)
CCCCOc1ccc(C(=O)NCc2ccncc2)cc1	78.5%
Cc1ccc(C)c(NC2=NCC(=O)N2c2ccc3c(c2)OCCO3)c1	100%
COc1ccc(C2C(C(=O)N3CCN(c4ccc(OC)cc4)CC3)c3ccccc3C(=O)N2C)cc1 (centres undefined)	32.2% (active)
O=C(CCn1c(SCC(=O)c2ccccc2)nc2ccccc2c1=O)NCc1ccc(F)cc1	97.6%
CS(=O)(=O)Nc1ccc(C(=O)N2CCCC2)cc1	89.1%
O=C(Nc1cc2ccccc2oc1=O)C1CCCCC1	98.1%
COC(=O)c1ccccc1NC(=O)CSc1nnnn1C	95.3%
COc1ccccc1N1CCN(C(=O)c2cn(-c3ccccc3)nc2-c2cccnc2)CC1	21.9% (active)
O=C(CSc1nnc(-c2cccnc2)n1CCc1ccccc1)NCc1ccccc1	89.6%

SMILES	viability
CSc1nc(C)cc(SC(C(C)=O)C(=O)Nc2ccccc2)n1 (centres undefined)	100%
COc1cc(NS(=O)(=O)c2ccc(NC(C)=O)cc2)cc(OC)c1	90.3%
Nc1nonc1-c1nc2ccccc2n1CCC(=O)O	109%
COc1cc(C(=O)N(Cc2ccc(N(C)C)cc2)C2CCS(=O)(=O)C2)cc(OC)c1OC (centres undefined)	80.1%
O=C(NC1CCCC1)C(c1ccccn1)N(C(=O)c1csnn1)C1CCCC1 (centres undefined)	81.2%
Cc1csc(NC(=O)CN2CCCCCC2)n1	95.1%
Cc1ccc(-c2noc(CSc3nnnn3-c3ccccc3)n2)cc1	86.2%
CCOc1ccc(Nc2oc(Cc3ccccc3)nc2C#N)cc1	78%
CCCCCCSc1nsc(N)n1	82.7%
COc1ccc(CN2CN(C(C)C)CSC2=S)cc1	0.67% (active)
COCCn1c(-c2ccc(OC)c(OC)c2)nc2ccccc21	92.7%
CCCc1[nH]nc2c1C(c1ccc(Br)s1)C(C#N)=C(N)O2 (centres undefined)	1.42% (active)
CCCc1[nH]nc2c1C(c1ccc(OC)c(Cn3nc(C)c(Br)c3C)c1)C(C#N)=C(N)O2 (centres undefined)	87.4%
O=C(/C=C/NNC(=O)c1cccc(Br)c1)c1ccccc1	61.5%
Cc1c(C=O)c2ccccn2c1C(=O)c1ccncc1	87.6%
Cc1nnc(NC(=O)CSc2nccn2-c2cccc(C)c2C)s1	29.5% (active)
COc1ccc(-c2ccc(-c3noc(-c4ccncc4)n3)c(OC)n2)cc1	93.4%
COC(=O)c1sccc1-n1cccc1C(=O)C(=O)N1CCCCC1	95.1%
Cc1ccccc1-n1c(C)cc(/C=C2\NC(=O)NC2=O)c1C	85.6%
COc1cc(-c2nc(-c3ccncc3)no2)cc(OC)c1OC	88.6%
CCCCCOC(=O)c1ccc(N2C(=O)C3C4C=CC(C4)C3C2=O)cc1 (centres undefined)	95.1%
N#CC1=C(N)N(c2ccccc2)C2=C(C(=O)CCC2)C1c1ccccc1 (centres undefined)	40.4%
CCC1CCCCN1CCCNC(=O)C1CCC(Cn2c(=O)[nH]c3ccccc3c2=O)CC1 (centres undefined)	77.4%
CSc1nc2ccc(S(=O)(=O)N3CCc4ccccc43)cc2s1	64.1%
N=c1n(Cc2ccc(Cl)cc2)c2ccccc2n1CC(O)c1ccco1 (centres undefined)	14.7% (active)
Cc1nnc(SCC(=O)NC(=O)NC2CCCC2)n1N	109%
